In the supplement of paper PMC10849652 one finds log2 fold change data, which are given here for 39 targets.

The full data set covers some 8,800 targets. This sample favours those with a hit. About 0.5% of all pairs of compound and target were hits. Unmarked numbers belong to inactive results.

UniProt P46020, sequence (P46020 whole entry, looked up): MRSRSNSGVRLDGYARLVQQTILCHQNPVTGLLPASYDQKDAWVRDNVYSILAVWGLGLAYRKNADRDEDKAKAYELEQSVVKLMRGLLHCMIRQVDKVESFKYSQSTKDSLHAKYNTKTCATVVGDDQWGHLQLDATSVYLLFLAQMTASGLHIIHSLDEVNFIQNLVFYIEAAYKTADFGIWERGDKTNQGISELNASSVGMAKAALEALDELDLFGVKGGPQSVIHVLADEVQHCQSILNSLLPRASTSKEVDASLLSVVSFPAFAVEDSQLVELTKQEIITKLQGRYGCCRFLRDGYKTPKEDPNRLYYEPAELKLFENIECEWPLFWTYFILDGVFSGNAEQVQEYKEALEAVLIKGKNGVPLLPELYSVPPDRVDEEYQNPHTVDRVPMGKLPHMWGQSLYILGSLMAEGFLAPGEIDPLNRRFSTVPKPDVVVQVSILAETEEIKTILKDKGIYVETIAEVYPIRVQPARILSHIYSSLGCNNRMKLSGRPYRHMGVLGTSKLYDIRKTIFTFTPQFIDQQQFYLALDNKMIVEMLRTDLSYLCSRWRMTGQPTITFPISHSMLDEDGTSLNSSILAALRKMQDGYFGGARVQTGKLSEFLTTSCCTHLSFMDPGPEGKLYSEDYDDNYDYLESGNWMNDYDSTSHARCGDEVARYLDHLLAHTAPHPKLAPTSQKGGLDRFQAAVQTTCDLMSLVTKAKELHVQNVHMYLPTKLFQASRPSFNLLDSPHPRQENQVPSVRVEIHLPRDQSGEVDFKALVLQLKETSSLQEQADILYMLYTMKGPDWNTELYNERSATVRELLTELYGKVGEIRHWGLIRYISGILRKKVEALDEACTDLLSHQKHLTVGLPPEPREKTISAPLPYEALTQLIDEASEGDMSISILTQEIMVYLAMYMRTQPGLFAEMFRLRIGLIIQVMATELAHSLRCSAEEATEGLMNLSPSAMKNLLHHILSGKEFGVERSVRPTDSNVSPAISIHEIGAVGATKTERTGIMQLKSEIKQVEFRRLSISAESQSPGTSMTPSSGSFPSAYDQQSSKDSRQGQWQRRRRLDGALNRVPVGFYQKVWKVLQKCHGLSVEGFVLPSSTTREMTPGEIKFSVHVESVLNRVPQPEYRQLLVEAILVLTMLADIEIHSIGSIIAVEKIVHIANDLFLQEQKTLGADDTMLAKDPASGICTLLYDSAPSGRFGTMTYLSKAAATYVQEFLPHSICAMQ
UniProt Q10713, sequence (Q10713 whole entry, looked up): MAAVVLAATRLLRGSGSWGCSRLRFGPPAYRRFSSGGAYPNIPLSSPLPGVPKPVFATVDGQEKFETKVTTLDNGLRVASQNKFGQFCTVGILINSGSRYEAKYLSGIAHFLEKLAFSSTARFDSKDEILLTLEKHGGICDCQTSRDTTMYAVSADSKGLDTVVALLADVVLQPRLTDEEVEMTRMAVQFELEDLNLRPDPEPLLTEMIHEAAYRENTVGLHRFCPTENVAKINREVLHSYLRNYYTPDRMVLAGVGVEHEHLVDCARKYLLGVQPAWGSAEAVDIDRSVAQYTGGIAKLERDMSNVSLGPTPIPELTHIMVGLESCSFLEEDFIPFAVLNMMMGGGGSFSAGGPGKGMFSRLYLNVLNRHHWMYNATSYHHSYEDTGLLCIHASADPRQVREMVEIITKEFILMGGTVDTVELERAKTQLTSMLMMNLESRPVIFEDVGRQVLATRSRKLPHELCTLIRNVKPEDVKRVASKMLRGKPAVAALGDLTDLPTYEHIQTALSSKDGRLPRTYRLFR
UniProt Q8NAV1, sequence (Q8NAV1 whole entry, looked up): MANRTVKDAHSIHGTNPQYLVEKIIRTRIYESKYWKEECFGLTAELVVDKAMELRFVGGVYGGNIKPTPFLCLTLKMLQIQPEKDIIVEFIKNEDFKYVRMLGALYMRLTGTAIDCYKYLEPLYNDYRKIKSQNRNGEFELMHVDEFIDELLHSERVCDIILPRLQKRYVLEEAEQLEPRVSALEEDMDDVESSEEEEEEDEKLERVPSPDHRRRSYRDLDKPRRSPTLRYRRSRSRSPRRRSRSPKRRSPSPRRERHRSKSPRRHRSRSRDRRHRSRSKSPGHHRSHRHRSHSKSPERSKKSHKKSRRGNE
UniProt P05771, sequence (P05771 whole entry, looked up): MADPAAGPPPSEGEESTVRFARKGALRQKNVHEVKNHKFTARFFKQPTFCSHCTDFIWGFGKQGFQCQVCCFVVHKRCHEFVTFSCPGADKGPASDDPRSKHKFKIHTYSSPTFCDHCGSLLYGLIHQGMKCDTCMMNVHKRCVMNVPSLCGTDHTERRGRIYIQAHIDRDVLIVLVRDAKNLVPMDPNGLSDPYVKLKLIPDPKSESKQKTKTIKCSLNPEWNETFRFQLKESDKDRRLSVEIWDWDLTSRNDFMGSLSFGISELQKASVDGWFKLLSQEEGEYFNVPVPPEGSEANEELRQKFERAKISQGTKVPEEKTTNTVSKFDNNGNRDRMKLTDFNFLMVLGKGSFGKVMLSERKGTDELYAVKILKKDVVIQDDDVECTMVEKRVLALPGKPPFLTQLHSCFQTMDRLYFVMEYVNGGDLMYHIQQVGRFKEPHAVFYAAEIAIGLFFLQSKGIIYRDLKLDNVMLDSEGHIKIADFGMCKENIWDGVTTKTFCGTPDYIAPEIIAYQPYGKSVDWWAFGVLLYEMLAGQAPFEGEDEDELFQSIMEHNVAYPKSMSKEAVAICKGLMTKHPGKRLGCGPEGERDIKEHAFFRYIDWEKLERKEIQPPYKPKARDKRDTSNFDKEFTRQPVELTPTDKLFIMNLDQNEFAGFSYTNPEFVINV
UniProt Q9Y570, sequence (Q9Y570 whole entry, looked up): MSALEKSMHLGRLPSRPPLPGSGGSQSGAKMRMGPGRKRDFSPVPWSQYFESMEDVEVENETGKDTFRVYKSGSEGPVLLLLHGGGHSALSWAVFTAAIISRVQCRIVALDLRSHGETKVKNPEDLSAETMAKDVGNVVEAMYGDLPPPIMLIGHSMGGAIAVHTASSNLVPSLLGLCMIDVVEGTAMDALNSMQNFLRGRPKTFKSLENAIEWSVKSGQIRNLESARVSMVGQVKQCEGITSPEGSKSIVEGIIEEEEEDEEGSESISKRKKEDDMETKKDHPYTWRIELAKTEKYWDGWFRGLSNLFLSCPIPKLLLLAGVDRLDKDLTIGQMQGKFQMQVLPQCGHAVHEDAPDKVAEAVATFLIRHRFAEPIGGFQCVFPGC
UniProt P27986, sequence (P27986 whole entry, looked up): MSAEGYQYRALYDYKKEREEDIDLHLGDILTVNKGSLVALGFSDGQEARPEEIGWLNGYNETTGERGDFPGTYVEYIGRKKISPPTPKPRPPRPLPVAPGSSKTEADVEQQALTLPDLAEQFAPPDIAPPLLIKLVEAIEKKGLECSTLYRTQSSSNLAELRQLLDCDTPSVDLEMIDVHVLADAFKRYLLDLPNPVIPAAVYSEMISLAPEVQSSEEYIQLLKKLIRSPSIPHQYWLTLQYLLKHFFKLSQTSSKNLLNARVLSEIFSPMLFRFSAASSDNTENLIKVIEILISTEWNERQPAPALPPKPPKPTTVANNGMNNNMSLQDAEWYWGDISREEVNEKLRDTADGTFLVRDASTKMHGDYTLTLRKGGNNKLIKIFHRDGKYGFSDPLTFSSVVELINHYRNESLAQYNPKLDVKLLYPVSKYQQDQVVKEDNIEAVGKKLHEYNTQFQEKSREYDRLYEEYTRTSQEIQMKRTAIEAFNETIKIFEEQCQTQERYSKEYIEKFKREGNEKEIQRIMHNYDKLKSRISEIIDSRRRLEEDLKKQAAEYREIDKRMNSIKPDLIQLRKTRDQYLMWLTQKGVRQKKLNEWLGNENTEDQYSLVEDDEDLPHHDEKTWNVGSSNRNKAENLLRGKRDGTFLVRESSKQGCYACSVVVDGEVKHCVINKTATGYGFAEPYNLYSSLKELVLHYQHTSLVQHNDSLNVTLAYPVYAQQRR
UniProt Q16875, sequence (Q16875 whole entry, looked up): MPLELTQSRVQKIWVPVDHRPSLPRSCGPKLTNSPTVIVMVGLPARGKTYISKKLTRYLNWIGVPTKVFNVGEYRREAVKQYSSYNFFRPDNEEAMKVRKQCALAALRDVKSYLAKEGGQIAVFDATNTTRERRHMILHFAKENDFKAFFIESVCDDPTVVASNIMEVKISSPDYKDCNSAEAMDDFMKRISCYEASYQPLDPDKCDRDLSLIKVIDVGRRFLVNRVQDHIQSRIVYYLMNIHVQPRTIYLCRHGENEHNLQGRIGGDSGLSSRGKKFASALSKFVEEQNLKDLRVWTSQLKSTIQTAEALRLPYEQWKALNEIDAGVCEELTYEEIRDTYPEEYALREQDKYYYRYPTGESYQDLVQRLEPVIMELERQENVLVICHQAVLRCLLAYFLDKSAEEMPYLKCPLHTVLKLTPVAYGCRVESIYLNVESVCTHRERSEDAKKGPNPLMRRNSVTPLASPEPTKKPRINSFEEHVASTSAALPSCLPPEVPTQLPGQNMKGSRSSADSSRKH
UniProt P31323, sequence (P31323 whole entry, looked up): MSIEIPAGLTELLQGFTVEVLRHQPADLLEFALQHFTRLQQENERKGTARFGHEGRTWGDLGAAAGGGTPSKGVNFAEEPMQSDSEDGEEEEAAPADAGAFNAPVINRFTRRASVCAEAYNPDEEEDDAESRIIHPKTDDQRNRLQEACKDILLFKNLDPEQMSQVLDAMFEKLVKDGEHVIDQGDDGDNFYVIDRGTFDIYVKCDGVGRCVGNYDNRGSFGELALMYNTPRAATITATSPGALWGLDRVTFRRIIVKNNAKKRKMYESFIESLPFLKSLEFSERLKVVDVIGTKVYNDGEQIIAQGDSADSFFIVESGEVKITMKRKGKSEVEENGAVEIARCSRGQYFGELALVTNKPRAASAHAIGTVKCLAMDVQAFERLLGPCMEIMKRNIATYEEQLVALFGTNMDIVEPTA
UniProt O00264, sequence (O00264 whole entry, looked up): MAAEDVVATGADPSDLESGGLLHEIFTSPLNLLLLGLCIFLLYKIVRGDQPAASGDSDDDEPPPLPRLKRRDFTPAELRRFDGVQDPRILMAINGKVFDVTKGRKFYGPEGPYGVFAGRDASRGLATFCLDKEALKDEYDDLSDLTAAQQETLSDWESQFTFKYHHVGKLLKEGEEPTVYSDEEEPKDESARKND

Compound in the test: CC[C@@H]1C(=O)N(C)c2cnc(Nc3ccc(C(=O)N[C@H]4CC[C@H](N5CCN(CC6CC6)CC5)CC4)cc3OC)nc2N1C(C)C [volasertib]
Put plainly: log2 fold change, soluble protein after heating vs DMSO (PISA); higher = thermal stabilisation; K562 lysate, 10 uM; active = over 0.2 and 3.5 SD of the protein, either way, in both replicates (recomputed). The gist of the method:
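K562 pellets were dounce-homogenised in PBS pH 7.4 containing 1 mM MgCl2, and the crude extract, at 1 mg/mL protein, was exposed to 10 μM compound for 30 min. Aliquots were heated for 3 min across 48°C-58°C, pooled, brought to 0.5% NP-40 at 4°C and spun at 21,000xg for 90 min, with the supernatant taken as soluble protein. TMTpro 16plex LC-MS/MS with equalised channel sums quantified that protein. Values are log-two fold changes in thermal stability relative to solvent controls, taken from duplicates.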
In the case of PCIF1 (UniProt Q9H4Z3), the log2 fold change was 0.005.

For the target PEF1 (UniProt Q9UBV8), the log2 fold change was 0.009.

Take PMPCA (UniProt Q10713): the log2 fold change was -0.031.

On to PPP4R2 (UniProt Q9NY27), for which the log2 fold change is -0.014.

Regarding PLXNB2 (UniProt O15031), the log2 fold change is -0.021.

On to PIK3R1 (UniProt P27986), for which the log2 fold change was 0.016.

As to PTGR2 (UniProt Q8N8N7), the log2 fold change is -0.039.

Consider PFKFB4 (UniProt Q16877), for which the log2 fold change was -0.068.

In the case of PFAS (UniProt O15067), the log2 fold change is -0.091.

In the case of PRKAR2B (UniProt P31323), the log2 fold change is -0.043.

Regarding PGRMC1 (UniProt O00264), the log2 fold change was 0.008.

Consider PPP3CA isoform 2 (UniProt Q08209), for which the log2 fold change was -0.005.

As for PUM1 isoform 3 (UniProt Q14671), the log2 fold change was -0.063.

As to PPP1R14C (UniProt Q8TAE6), the log2 fold change was 0.037.

PRKCB isoform 2 (UniProt P05771): the log2 fold change is -0.062.

As for PIP4K2A (UniProt P48426), the log2 fold change was 0.087.

In the case of POLR2B (UniProt P30876), the log2 fold change is -0.074.

As to PPP2R3C (UniProt Q969Q6), the log2 fold change was 0.

With PFKFB3 isoform 4 (UniProt Q16875), the log2 fold change is 0.067.

Consider PCF11 (UniProt O94913), for which the log2 fold change was -0.029.

With PRPF38A (UniProt Q8NAV1), the log2 fold change is -0.031.

Turning to POMP (UniProt Q9Y244), the log2 fold change is -0.007.

Take PRKD2 isoform 3 (UniProt Q9BZL6): the log2 fold change is -0.131.

As for PPIE (UniProt Q9UNP9), the log2 fold change is 0.018.

In the case of POLR2F (UniProt P61218), the log2 fold change was 0.036.

Take PWP1 (UniProt Q13610): the log2 fold change is -0.004.

For PLEKHA5 isoform 6 (UniProt Q9HAU0), the log2 fold change is 0.003.

On to PHKB isoform 3 (UniProt Q93100), for which the log2 fold change is -0.034.

For the target PRKCSH (UniProt P14314), the log2 fold change was 0.04.

For the target PIK3R2 (UniProt O00459), the log2 fold change was -0.003.

For the target PITRM1 isoform 2 (UniProt Q5JRX3), the log2 fold change was 0.127.

For PIKFYVE (UniProt Q9Y2I7), the log2 fold change was -0.047.

Regarding PPIL3 (UniProt Q9H2H8), the log2 fold change is -0.007.

For PTPN1 (UniProt P18031), the log2 fold change was -0.04.

For the target PPME1 isoform 4 (UniProt Q9Y570), the log2 fold change is 0.016.

Turning to PPM1H (UniProt Q9ULR3), the log2 fold change is 0.025.

Take PRPF6 (UniProt O94906): the log2 fold change was -0.015.

Take PRRC2A (UniProt P48634): the log2 fold change was 0.012.

On to PHKA1 (UniProt P46020), for which the log2 fold change is -0.074.
